S1P4 antagonist: antagonists of human S1P4 receptor; AID 1510; S1P4-expressing cells, antagonist mode, reporter read-out; inhibition, % at 4.98 µM; O95977; actives 0.26% (n = 220,000); in the data active means inhibition above about 29%;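 further: 0% = wells stimulated with agonist and 100% = vehicle wells without agonist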
S1P4 agonist: agonists of human S1P4 receptor | S1P4-expressing cell line, agonist reporter assay | actives 0.35% (n = 220,000) | activation, % at 4.98 µM | O95977; in the data active means activation above about 11%;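 further: 0% = DMSO vehicle and 100% = reference agonist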
KCC2 mod: modulators of human KCC2 chloride dependent transport | Q9H2X9 | KCC2 cells, thallium flux FluoZin-2 fluorescence | B-score of Tl+ flux slope (higher = more flux/activation; lower = inhibition) at 10 µM | actives 2.2% (n = 190,000);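 active means thallium flux slope and its plate-corrected score both differing from the plate sample mean at a set confidence after two filtering rounds, in either direction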;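 further: slope of fluorescence scaled to starting intensity during 10 to 20 s after thallium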
Target sequence (Q9H2X9 whole entry, looked up): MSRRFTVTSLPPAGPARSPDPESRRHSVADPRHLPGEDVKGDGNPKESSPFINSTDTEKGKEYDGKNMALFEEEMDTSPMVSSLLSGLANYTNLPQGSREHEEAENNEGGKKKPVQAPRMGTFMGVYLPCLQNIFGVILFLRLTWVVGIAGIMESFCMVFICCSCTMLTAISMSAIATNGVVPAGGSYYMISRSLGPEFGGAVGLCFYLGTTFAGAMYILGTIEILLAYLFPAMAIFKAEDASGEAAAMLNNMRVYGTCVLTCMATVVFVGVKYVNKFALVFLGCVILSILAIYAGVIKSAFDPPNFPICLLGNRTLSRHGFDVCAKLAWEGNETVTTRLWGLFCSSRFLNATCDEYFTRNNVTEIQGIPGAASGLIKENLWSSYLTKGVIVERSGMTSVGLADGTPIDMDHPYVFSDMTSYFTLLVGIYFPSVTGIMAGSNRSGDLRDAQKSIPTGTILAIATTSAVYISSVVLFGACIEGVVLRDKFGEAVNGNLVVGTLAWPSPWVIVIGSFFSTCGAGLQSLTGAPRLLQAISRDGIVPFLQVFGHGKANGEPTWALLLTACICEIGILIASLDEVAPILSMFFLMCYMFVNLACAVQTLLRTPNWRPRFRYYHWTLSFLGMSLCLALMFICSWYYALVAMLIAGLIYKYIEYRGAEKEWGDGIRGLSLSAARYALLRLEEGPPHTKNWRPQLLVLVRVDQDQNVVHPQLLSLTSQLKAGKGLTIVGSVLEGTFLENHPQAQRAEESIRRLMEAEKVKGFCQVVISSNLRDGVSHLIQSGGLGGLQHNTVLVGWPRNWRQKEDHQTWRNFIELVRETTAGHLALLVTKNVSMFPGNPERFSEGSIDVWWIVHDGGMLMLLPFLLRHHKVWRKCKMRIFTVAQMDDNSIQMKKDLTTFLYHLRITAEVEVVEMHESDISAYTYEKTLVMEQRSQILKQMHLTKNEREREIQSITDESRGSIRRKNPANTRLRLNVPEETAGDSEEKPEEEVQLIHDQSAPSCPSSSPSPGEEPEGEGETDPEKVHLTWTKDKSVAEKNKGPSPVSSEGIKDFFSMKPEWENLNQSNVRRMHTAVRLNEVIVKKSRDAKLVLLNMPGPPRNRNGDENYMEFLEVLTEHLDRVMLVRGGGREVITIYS
RAM inhibit: blocks the yeast RAM network | S. cerevisiae dse1pr::URA3 reporter, 5-FOA growth OD615, 2 d; analog-sensitive cbk1-as2 kinase mutant strain | inhibition, % at 50 µM | actives 1.8% (n = 190,000) | AID 868;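 active means inhibition above a set limit, 3 SD over mean compound inhibition, cut at about 8.4% in these data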;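 further: 0% = DMSO-only wells with no growth and 100% = 10 µM 1-NA-PP1 full growth; inhibition rescues growth on 5-FOA so higher OD means more RAM inhibition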
S1P3 antagonist: blocks the human S1P3 receptor. Q99500. CHO S1P3 NFAT-BLA reporter, FRET fluorescence, antagonist mode. inhibition, % at 4.98 µM. actives 0.27% (n = 170,000);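 active means inhibition above the plate cutoff, the mean inhibition of test wells on that plate plus 3 SD, cut at about 28% in these data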;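 further: cells challenged with S1P at its EC80 of 0.8 µM; blue over green emission ratio from cleaved BLA substrate after 4 h stimulation; 0% = S1P-stimulated wells and 100% = unstimulated DMSO-only wells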
ROMK primary: human ROMK K+ channel modulation, primary screen. B-score at 10 µM. Tet-inducible ROMK, thallium flux fluorescence; actives lie on both sides. P48048. actives 2% (n = 130,000);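 active means signal ratio slope over the read window, or its plate-corrected B-score, at least 3 SD from the plate mean, either direction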;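 further: B-score of the F/F0 ratio slope over 7 to 12 s after thallium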
The depositor's hits bear a star; . = not tested or not shown. Rows were chosen to be rich in hits. Some 5.1% of all compounds tested hit in one or more screens of this group.

SMILES	S1P4 antagonist	S1P4 agonist	KCC2 mod	RAM inhibit	S1P3 antagonist	ROMK primary
Cc1ccccc1C(=O)NNC(=O)/C=C/c1ccccc1	-1	-1	-1.3	1	-3	-0.89
Cc1cc(S(=O)(=O)NCc2ccccc2)ccc1OCC(=O)Nc1cccc([N+](=O)[O-])c1	5	-1	0.69	11*	-3	.
CSc1nnc(C)c(/C=C/Nc2ccc(F)cc2F)n1	-7	0	-0.011	0	4	0.56
Cc1ccc(-c2nnn(CC(=O)N(c3cnc4ccccc4c3)C(C(=O)NC3CCCC3)c3ccncc3)n2)o1 (centres undefined)	6	0	1.6	8.6*	-24	-0.44
COc1ccc(C(CC(=O)c2ccccc2)S(=O)(=O)c2ccc(C)cc2)cc1 (centres undefined)	5	0	1.8	9.8*	.	.
Cc1ccc(C2(CCNCc3ccc(N(C)C)cc3)CCOC(C(C)C)C2)cc1 (centres undefined)	3	-1	0.56	0	-6	-1
Cc1ccc(-n2cc(CNCCc3cscn3)c(-c3ccc(F)cc3)n2)cc1	-27	0	0.12	0	-2	-1.6
COc1ccc(C(=O)NCC(=O)N/N=C(\C)c2ccco2)cc1OC	-18	0	0.24	.	4	.
NS(=O)(=O)c1ccc(NC(=O)COC(=O)C2(c3ccccc3F)CCCC2)cc1	-19	1	-0.46	1	5	.
Cc1ccc2c(C(=O)CN3CCN(C(=O)c4ccco4)CC3)c(C)[nH]c2c1	4	1	-0.11	.	-3	.
O=C(COc1ccc(Cl)cc1Cl)NCC(=O)N/N=C/c1c[nH]c2ccccc12	-2	0	-0.32	9.8*	-4	-0.022
CCc1ccc(OCc2nnc(SCC(=O)N3CCN(c4ccccc4)CC3)o2)cc1	-7	1	-0.43	8.4*	.	0.69
COc1ccc(OCC(O)Cn2c(=N)n(CCN3CCCCC3)c3ccccc32)cc1 (centres undefined)	7	-1	-0.47	0	-1	.
CC1CCCCC1NC(=O)c1cc2ccccc2o1 (centres undefined)	7	-1	-0.81	1	5	-0.76
Cc1ccc(-n2c(O)c(C=Nc3ccc4c(c3)OCO4)c3ccccc3c2=O)cc1C	-20	1	.	10*	.	-0.81
O=C(NCCNC(=O)c1cc(OCC(F)(F)F)ccc1OCC(F)(F)F)Nc1ccccc1	-9	0	-0.9	8.7*	.	.
Cc1cccc(NC(=O)c2cc3n(n2)C(C(F)(F)F)CC(c2ccc4c(c2)OCO4)N3)c1 (centres undefined)	-8	1	-0.3	3	18	.
N#C/C(=C\c1ccc(OCC(N)=O)cc1)c1ccccc1	-6	0	0.052	3	5	.
Fc1c(CSC(=S)N2CCOCC2)cccc1CSC(=S)N1CCOCC1	-18	1	-0.38	.	5	-0.31
C/C(=N\NC(=O)c1c(Cl)c(C)nn1C)c1cccc(NC(=O)COc2ccccc2)c1	12	1	0.076	0	.	4.1*
Cc1ccc(-c2cccc(C(=O)NCc3ccccc3)n2)c2ccccc12	-2	2	-0.47	10*	-16	-0.57
O=C(COC(=O)c1ccccc1-c1ccccc1[N+](=O)[O-])c1ccccc1	-3	-1	0.38	8	.	.
CCOC(=O)c1c(NC(=O)COc2cccc3c2CCN(CC)C3=O)sc2c1CCC2	-11	0	-1.8	5	0	.
O=C(NCc1ccc(F)cc1)C1CCN(c2cnccn2)CC1	-10	3	-0.44	3	-13	0.014
CCn1c(SCC(=O)Nc2cc(C)on2)nnc1-c1ccco1	6	3	-0.12	0	.	0.41
SMILES	S1P4 antagonist	S1P4 agonist	KCC2 mod	RAM inhibit	S1P3 antagonist	ROMK primary
CCc1ccccc1NC(=S)NCCSc1ccc(Cl)cc1	-7	-1	-0.8	10*	3	-0.83
COc1ccc(C2/C=C\CN(Cc3ccco3)CC(=O)N2Cc2ccc(F)cc2)cc1 (centres undefined)	.	.	2.7	.	.	.
CC12C(=O)N(Cc3ccco3)C(=O)C1C1c3ccccc3C2c2ccccc21 (centres undefined)	18	-2	-1.5	5	.	-1.5
CCOC(=O)C1CCCN(c2ccc(NC(=O)c3snc4c(=O)[nH]c(C)nc34)cc2)C1 (centres undefined)	1	-4	-0.42	9.8*	.	.
CC(C)(C)NC(=O)COC(=O)c1ccccc1Oc1ccccc1	-6	1	-0.18	.	-11	.
CC1CCN(C(=S)NCCc2ccccc2)CC1	-3	3	0.015	0	.	.
CCOC(=O)c1cc2sc(C)cc2n1CCCN1C(=O)c2ccccc2C1=O	6	-1	0.095	11*	.	.
CCCc1nc(Nc2nc3ccccc3o2)nc(C)c1C(=O)OCC	-3	0	-0.28	11*	18	.
Cc1nn(-c2ccccc2)c(Cl)c1/C=C(\CC(=O)O)c1nc2ccccc2s1	-16	0	-3*	4	.	1.3
Cc1cccc(C)c1OCCn1nc(C(=O)O)c2ccccc2c1=O	-2	1	-0.24	10*	.	.
CC(=O)c1ccc(N2CCN(C(=O)c3ccc(Cn4c(=S)[nH]c5ccc(N6CCOCC6)cc5c4=O)cc3)CC2)cc1	-25	0	0.1	9.4*	-12	0.66
C=CCNc1sc(C(=O)c2ccccc2)c(N)c1C#N	-7	1	-0.023	1	.	.
CCOC(=O)c1cn(-c2nc(-c3ccc(Cl)c(Cl)c3)cs2)c2c(F)c(N3CCOCC3)c(F)cc2c1=O	-2	-1	0.19	9.7*	.	.
COc1ccc(Oc2nc(SC)nc3ccccc23)cc1	-20	-1	0.86	11*	.	.
CCc1ccc(/C=C/C(=O)C2C(=O)c3ccccc3C2=O)cc1	1	0	19*	9.1*	.	.
COc1cc(Cl)c(C)cc1NC(=O)CNC(=O)Cn1cnc2ccccc2c1=O	-2	0	-1.8	0	.	.
O=S(=O)(NCc1ccccc1)c1cccc(S(=O)(=O)N2CCOCC2)c1	4	0	.	1	.	-0.18
COc1ccccc1-c1nc2cc3ccccc3cc2nc1-c1ccccc1	-6	2	0.085	11*	-4	-0.51
O=C(OCCNc1ncc(C(F)(F)F)cc1Cl)c1ccc(S(=O)(=O)N2CCOCC2)cc1	12	0	1.1	2	.	.
COc1cc(S(=O)(=O)Nc2c(C)cc(C)cc2C)ccc1Cl	-12	-1	-0.12	4	.	0.14
CCOC(=O)c1cccc(NC(=O)C2(S(=O)(=O)c3ccc(Cl)cc3)CC2)c1	-27	1	0.0017	3	7	-0.0055
COc1ccc(-c2cc(C)nc3c(-c4ccccc4)cnn23)cc1	3	-2	-0.39	9.0*	-13	0.064
Cc1onc(-c2ccccc2Cl)c1C(=O)Nc1cccc(-c2cn3cccnc3n2)c1	-16	-3	-1.5	9.0*	.	.
